Screening results from PubChem.
Compounds with a hit are over-represented: about 1.1% of the library has one in this group of screens.
DUSP3 inh: DUSP3 (human) phosphatase inhibition; hit rate 0.52% among 290,000; inhibition, % at 13.3 µM; P51452; recombinant VHR phosphatase, pNPP absorbance; AID 1654; in the data active means inhibition above about 50%
BJeLR viability: BJeLR cell viability loss | AID 1554 | inhibition, % (concentration not given with the values) | BJeLR (HRASV12) viability, CellTiter-Glo ATP luminescence, 48 h | hit rate 0.17% among 300,000; in the data active means inhibition above about 50%; inconclusive means no clear call, values can overlap the other calls
SARS 3CLpro inh: SARS-CoV 3CLpro protease inhibition; P0C6X7; recombinant SARS-CoV 3CLpro, quenched FRET peptide cleavage; inhibition, % at 6 µM; hit rate 0.14% among 290,000; in the data active means inhibition above about 12%
PrPC surface inh: cell surface PrPC inhibition, primary TR-FRET screen; TR-FRET read-out; hit rate 0.43% among 370,000; inhibition, % at 13.8 µM; P04156; in the data active means inhibition above about 24%; further: 0% = median of the test wells and 100% = reference compound wells
PrPC TRFRET cf: confirmation of inhibitors of cell surface human prion protein | shares compounds with PrPC surface inh | cell surface PrPC level, TR-FRET | inhibition, % at 13.8 µM | hit rate 65% among 1,500; in the data active means inhibition above about 25%
LD9 tox: counter-screen for PrPc inhibitors: cytotoxicity in LD9 cells; shares compounds with PrPC surface inh; luminescence viability; inhibition, % at 13.8 µM; hit rate 29% among 1,500; AID 743201; in the data active means inhibition above about 9.5%
* = called active by the depositor.

Results for CCOC1=C2CN(S(=O)(=O)c3ccc(C)cc3)[C@@H](c3ccc(CC)cc3)C[C@H]2[C@H]2C(=O)N(c3ccccc3)C(=O)[C@H]2C1 ?
PrPC surface inh: 6

How did CCN(CC)S(=O)(=O)c1ccc(Cl)c(NC(=O)CSc2cccc[n+]2[O-])c1 do in these assays?
DUSP3 inh: 8; BJeLR viability: -2; SARS 3CLpro inh: -4; PrPC surface inh: 4

How did CCCCC(=O)NC(c1ccc(Cl)cc1)c1ccc2cccnc2c1O (stereo unspecified) do in these assays?
BJeLR viability: 30; SARS 3CLpro inh: -2; PrPC surface inh: 29*; PrPC TRFRET cf: 18; LD9 tox: 11*

How did COc1cc(C2NC(=O)NC(C)=C2C(=O)OCC2CCCCC2)ccc1O (stereo unspecified) do in these assays?
DUSP3 inh: 5; BJeLR viability: -7; SARS 3CLpro inh: -8; PrPC surface inh: 8

Results for C=C1[C@H]2O[C@H]2[C@@H](OC(C)=O)[C@@]2(C)[C@@H](OC(C)=O)C[C@@H](OC(C)=O)[C@@](C)(O)[C@@H]2[C@@H](OC(C)=O)[C@@]2(O)[C@@H](C)C(=O)O[C@H]2[C@H]1Cl ?
PrPC surface inh: -11

What do the screens show for `CCN(CC)C(=O)CSc1nc(N)c(C#N)c(-c2cccs2)c1C#N`?
DUSP3 inh: 4; BJeLR viability: -2; SARS 3CLpro inh: 5; PrPC surface inh: 63*; PrPC TRFRET cf: 0; LD9 tox: -3

How did CCOc1ccc2nc(NC(=O)c3ccco3)sc2c1 do in these assays?
DUSP3 inh: 20; BJeLR viability: 22; SARS 3CLpro inh: -2; PrPC surface inh: 31*; PrPC TRFRET cf: 39*; LD9 tox: 14*

How did CC(=O)CSc1ncnc2sc3c(c12)CCCC3 do in these assays?
DUSP3 inh: 14; BJeLR viability: 7; SARS 3CLpro inh: -3; PrPC surface inh: 30*; PrPC TRFRET cf: 20; LD9 tox: -10

What do the screens show for `CCc1nc(SCC(=O)Nc2nc3c(s2)CCCC3)c2ccccc2n1`?
DUSP3 inh: 19; BJeLR viability: -1; SARS 3CLpro inh: -1; PrPC surface inh: 30*; PrPC TRFRET cf: 72*; LD9 tox: -9

What do the screens show for `O=C(CSc1nnnn1-c1ccccc1)N1CCCc2ccccc21`?
DUSP3 inh: 10; BJeLR viability: -3; SARS 3CLpro inh: 7; PrPC surface inh: -1

What do the screens show for `CC(=O)OC[C@]12CC[C@H]3[C@@](C)(CC[C@H]4C(C)(C)CCC[C@]34C)[C@@H]1CC(C1=CC(=O)OC1O)O2` (stereo partly specified)?
PrPC surface inh: 54*; PrPC TRFRET cf: 83*; LD9 tox: 99*

How did CN1CCCN(C(=O)c2ccc(Br)cc2)CC1 do in these assays?
DUSP3 inh: 35; BJeLR viability: 5; SARS 3CLpro inh: -3; PrPC surface inh: -8

How did COc1cc(OC)cc(C(=O)N[C@H](C(=O)Nc2nc(-c3cc(OC)ccc3OC)cs2)C(C)C)c1 do in these assays?
DUSP3 inh: 30; BJeLR viability: 0; SARS 3CLpro inh: 2; PrPC surface inh: 26*; PrPC TRFRET cf: 30*; LD9 tox: -8

Results for CC1=CC(C)CC(C)OC(=O)CC(c2ccc(O)cc2)NC(=O)C(Cc2c(Br)[nH]c3ccccc23)N(C)C(=O)C(C)NC(=O)C(C)C1 (stereo unspecified) ?
PrPC surface inh: 32*; PrPC TRFRET cf: 25*; LD9 tox: 11*

What do the screens show for `CSc1ccc(CN2CCC2(C)C(=O)NC2CCN(Cc3ccccc3)CC2)cc1` (stereo unspecified)?
PrPC surface inh: -14

How did CCOc1cccc(-c2ccc3nncn3c2)c1 do in these assays?
PrPC surface inh: -10

Results for CCOC(=O)C(CC)c1cc2n(c(=O)c1C#N)CCC21OCCO1 (stereo unspecified) ?
PrPC surface inh: 6

Results for COc1cc(/C=C/C(=O)N(C)CC(=O)Nc2ccccc2SC)cc(OC)c1OC ?
PrPC surface inh: -8

What do the screens show for `CC(=O)n1cc(CO)c2ccccc21`?
DUSP3 inh: 21; BJeLR viability: -5; SARS 3CLpro inh: 1; PrPC surface inh: 6

How did O=C(CCC(=O)c1cccs1)NC(c1ccccc1)c1ccccc1 do in these assays?
DUSP3 inh: 0; BJeLR viability: 0; SARS 3CLpro inh: 4; PrPC surface inh: 33*; PrPC TRFRET cf: -2; LD9 tox: -2

What do the screens show for `CN1CCC(N(C)c2ncnc3ccc(Br)cc23)CC1`?
DUSP3 inh: -12; SARS 3CLpro inh: 1; PrPC surface inh: 12

What do the screens show for `CC(=O)Nc1ccc(S(=O)(=O)Nc2cccc3cccnc23)cc1`?
DUSP3 inh: 31; BJeLR viability: -1; SARS 3CLpro inh: 2; PrPC surface inh: 0

What do the screens show for `CC(NC(=O)c1csc2ccccc12)C1CCCO1` (stereo unspecified)?
DUSP3 inh: 8; BJeLR viability: 2; SARS 3CLpro inh: 1; PrPC surface inh: 13

How did Cc1cccc(OCCCC(=O)Nc2nc3ccccc3[nH]2)c1 do in these assays?
DUSP3 inh: 22; BJeLR viability: 1; SARS 3CLpro inh: -6; PrPC surface inh: 29*; PrPC TRFRET cf: 25*; LD9 tox: -8

Results for COc1ccc(C(=O)Nc2ccccc2C(=O)NC(Cc2ccc(O)cc2)C(=O)NNC(=O)c2ccccc2Cl)cc1 (stereo unspecified) ?
DUSP3 inh: -10; BJeLR viability: 0; SARS 3CLpro inh: 3; PrPC surface inh: 2

What do the screens show for `NC(=O)COC(=O)c1ccc2noc(-c3ccccc3)c2c1`?
DUSP3 inh: 42; BJeLR viability: -3; SARS 3CLpro inh: -1; PrPC surface inh: 37*; PrPC TRFRET cf: 30*; LD9 tox: -8

Results for N#CCC(N)=C(C#N)C#N ?
DUSP3 inh: -7; BJeLR viability: -2; SARS 3CLpro inh: -2; PrPC surface inh: 61*; PrPC TRFRET cf: 18; LD9 tox: -3

Results for C=C1C(C)C2C(Cc3ccccc3)NC(=O)C23C(OC(C)=O)C=CC(C)(O)CC(C)CC=CC3C1O (stereo unspecified) ?
PrPC surface inh: 40*; PrPC TRFRET cf: 32*; LD9 tox: 0

How did C=C1[C@@H](C)C2[C@H](Cc3ccccc3)NC(=O)[C@]23[C@H](OC(C)=O)/C=C/[C@@](C)(O)C(=O)[C@@H](C)C/C=C/[C@H]3[C@@H]1O (stereo partly specified) do in these assays?
PrPC surface inh: 43*; PrPC TRFRET cf: 38*; LD9 tox: 2

Results for CC[C@H](C)[C@@H]1NC(=O)[C@@H](CC(C)C)NC(=O)[C@H](C(C)C)NC(=O)[C@H]2CSSC[C@H](NC1=O)C(=O)N2 ?
PrPC surface inh: 41*; PrPC TRFRET cf: 47*; LD9 tox: 99*

How did CCc1ccc(C(=O)NNc2cc(Cl)ccc2Cl)cc1 do in these assays?
DUSP3 inh: 25; BJeLR viability: 5; SARS 3CLpro inh: 0; PrPC surface inh: 28*; PrPC TRFRET cf: 25*; LD9 tox: 5
